Screens (PubChem)
HepG2 viability: kills HepG2 cells in TGF-b inhibitor counter-screen; HepG2 CAGA-GFP viability, ATP luminescence, 18 h; Potency, µM (titrated, usually from 46.1 µM), without a hit: at the highest dose activity change, negative = cytotoxicity, most hits filed as cytotoxic; 410,000 compounds, 0.76% hits; AID 588856
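CellTiter-Glo luminescence gave cytotoxicity after 18 hours at 37 degrees C. The cells were HepG2 CAGA-GFP in 1% FBS DMEM, stimulated with 500 pg/mL TGF-beta after compound addition. %Activity was normalised to no-cell wells (complete cell-killing) and DMSO (no toxicity), and curves were fitted and classified.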
ATXN2 expr inh: inhibitors of ATXN2 expression | HEK-293 ATXN2-luciferase reporter, luminescence, 24 h | Potency, µM (highest dose often 57 µM), without a hit: at the top dose activity change, negative = inhibition, most hits filed as inhibitors | 360,000 compounds, 0.72% hits | AID 1745845; note: % is set by controls: 0 for no effect and ±100 for the full control effect; nearly all actives have a fitted effect of over 55% in size
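qHTS (up to 57 uM final) was run with 24 h compound exposure of reporter cells at 37 °C. Each well was multiplexed: SteadyGlo luminescence measured ATXN2-luciferase expression after a fluorogenic Gly-Phe-AFC viability readout (25 uM final).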
HT1080-NT tox: kills 2HG-producing HT-1080-NT fibrosarcoma cells; HT-1080-NT fibrosarcoma viability, CellTiter-Glo ATP luminescence, 48 h; Potency, µM (titrated, usually from 46.1 µM), for inactives: at the highest dose activity, negative = less viability, usual class: cytotoxic; 360,000 compounds, 1.6% hits; AID 686970;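 note: NT is the 2HG producing partner of a matched IDH1 knockdown line; 0% = DMSO-treated cells and -100% = media-only wells without cells; nearly all actives have a fitted effect of over 55% in size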
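Luminescent CellTiter-Glo readout after 48 hours of compound exposure at 37 degrees C defined viability of HT-1080-NT cells. Activity was normalized to DMSO wells and cell-free media wells; concentration-response curves were fitted and assigned curve classes.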
ATXN viability: viability counter-screen for ATXN expression inhibitors; Potency, µM (highest dose often 56.7 µM), actives largely listed as cytotoxic; S2 cells (HEK-293 line with an ATXN2-luciferase reporter) viability, CellTiter-Fluor protease fluorescence, 24 h; AID 651635; 400,000 compounds, 0.49% hits; note: nearly all actives have a fitted effect of over 40% in size
HT1080 IDH1KD tx: HT-1080 IDH1 knockdown cell toxicity (counter line); Potency, µM (doses to about 46.1 µM), for the others: at the highest dose activity, negative = toxicity, hits mostly cytotoxic; 360,000 compounds, 2% hits; HT-1080 IDH1 knockdown viability, ATP luminescence, 48 h;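 note: 0% = DMSO wells and -100% = cell-free medium wells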
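Viability of IDH1-knockdown HT-1080 fibrosarcoma cells was assessed by CellTiter-Glo after 48 h at 37 °C with titrated compound; concentration-effect curves were classified by fit quality and response size.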
TGFb SMAD3 inh: blocks TGF-b signaling; Potency, µM (highest dose often 46.1 µM), for the others: top-dose activity, negative = inhibition, most hits filed as inhibitors; HepG2 CAGA-GFP TGF-b/SMAD3 reporter, GFP fluorescence, 18 h; TGF-beta stimulated, 500 pg/mL final; AID 588855; 410,000 compounds, 1.2% hits; note: % is set by controls: 0 for no effect and ±100 for the full control effect; nearly all actives have a fitted effect of over 65% in size
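TGF-beta reporter screen: HEPG2 CAGA-GFP, 1% FBS, 500 pg/mL TGF-beta final, 18 h; per-cell GFP summed per well; curves fitted and categorized by class.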
Starred values were filed as active, the others as inactive; i = inactive; ? = inconclusive; · = not tested or not shown. Compounds with a hit are over-represented: about 3.8% of the library has one in this group of screens. Calls come from the whole dose curve; as a rule, active = well fitted curve in the direction sought with a large enough effect; inconclusive = small, poorly fitted or top-dose-only effect, or another doubt; inactive = no such curve, though single readings can be large; an effect the other way counts as inactive or inconclusive. Potency is the fitted concentration of half-maximal effect.

SMILES	HepG2 viability	ATXN2 expr inh	HT1080-NT tox	ATXN viability	HT1080 IDH1KD tx	TGFb SMAD3 inh
CCCNC(=S)Nc1ccc(Oc2ccccc2)cc1	-33%	5%	16µM*	i	14µM*	-3%
COc1ccc(/C=C2\SC(=S)N(CCC(=O)Nc3ccc(O)cc3)C2=O)cc1	3%	5%	?	i	0%	0%
COc1cc(OC)c(NC(=O)Cn2c(=O)cc(C)c3c(C)nn(-c4ccc(C)cc4)c32)cc1Cl	-30%	-1%	·	i	·	1%
Cc1ccc(NC(=S)NC(C)CCc2ccccc2)cc1C (configuration not stated)	-8%	-24%	-1%	i	-1%	?
COc1cccc(-c2cnc3c(NC=O)cc(-c4cc(OC)c(OC)c(OC)c4)cn23)c1	-47%	-26%	?	?	16µM*	32%
COc1ccc(Nc2nc(S(=O)(=O)c3ccc(C)cc3)c(Cl)s2)cc1	-30%	?	23µM*	i	23µM*	11µM*
Cc1nc(NC(N)=S)sc1C(=O)Nc1ccccc1	11µM*	6%	-8%	i	?	3%
Cc1ccnn1CC(=O)N/N=C/c1cccs1	-13%	-6%	25%	i	18%	1%
Cc1csc(N/N=C/c2ccccn2)n1	-27%	14µM*	?	·	?	?
CN1CCN(c2ccc(NC(=O)c3ccc(Oc4ccccc4)cc3)cc2)CC1	-31%	-22%	15µM*	i	?	?
Cc1cc(C)cc(NC(=O)C2CCN(c3nc4ccccc4nc3C(F)(F)F)CC2)c1	1%	1%	·	i	·	0%
Cc1cc(C)cc(NC(=O)N2CCC(CN3CCCCCC3)CC2)c1	-48%	·	·	·	·	0%
COC(=O)c1ccc2c(c1)C(NC(C)=O)CCc1cc(OC)c(OC)c(OC)c1-2 (configuration not stated)	-5%	-9%	0.0065µM*	?	?	?
O=C(COc1ccccc1[N+](=O)[O-])N/N=C/C=C/c1ccco1	-19%	25%	8%	i	10%	-19%
C/C(=N\NC(=O)C1CCCN(S(=O)(=O)c2ccccc2)C1)c1ccncc1 (configuration not stated)	9%	3%	-2%	i	-6%	14%
Cc1ccccc1CSc1cn(CC(=O)N2CCCC2)c2ccccc12	-28%	·	·	·	·	0%
O=C(NC(=S)NCCN1CCOCC1)c1cccc(Cl)c1	2%	17%	25µM*	i	?	-20%
Cc1ccc2sc(N(CCCN(C)C)C(=O)c3ccc(Br)s3)nc2c1C	13µM*	20µM*	21µM*	·	13µM*	?
CCc1cccc2c(C(=O)CN3C(=O)NC4(CCc5ccccc54)C3=O)c[nH]c12 (configuration not stated)	-68%	?	?	?	?	?
COc1ccc(C2C3=C(CC(C)(C)CC3=O)Nc3cc4c(cc32)OCO4)cc1 (configuration not stated)	-24%	-3%	6%	?	15%	-21%
Cc1cccc(NC(=S)N=Nc2c(O)n(CN3CCOCC3)c3ccccc23)c1C	-53%	·	-13%	·	-25%	2.2µM*
Cc1ccc2nc(NCc3ccco3)c(C=NCc3ccco3)c(=O)n2c1	-1%	8%	2%	i	-1%	-12%
Cc1ccc(NS(=O)(=O)c2ccc3c(c2)C(=O)c2ccccc2C3=O)c(C)c1	3%	-5%	-29%	i	-30%	-8%
O=C(NCCC1CCCCN1S(=O)(=O)c1ccc(F)cc1)C(=O)NCc1cccnc1 (configuration not stated)	-9%	-4%	9%	i	12%	-2%
CCn1c(=N)n(CC(=O)C(C)(C)C)c2ccccc21	-28%	-6%	7.1µM*	i	7.9µM*	?
SMILES	HepG2 viability	ATXN2 expr inh	HT1080-NT tox	ATXN viability	HT1080 IDH1KD tx	TGFb SMAD3 inh
COC(=O)[C@@H]1CCCN1Cc1ccc2c(c1)CN(Cc1cccn1-c1ncccn1)CCO2	·	·	·	i	·	·
NC(Cc1ccc(C(F)(F)F)cc1)c1csc(Nc2ccc(C(=O)NCc3ccco3)cn2)n1 (configuration not stated)	20µM*	13µM*	12µM*	22µM*	7.3µM*	?
O=C(CNC(=O)c1ccc2c(c1)OCO2)N/N=C/c1cccc([N+](=O)[O-])c1	2%	·	16%	i	16%	-10%
Cc1cc(C)cc(NC(=O)Cn2c3ncccc3c(=O)n2-c2ccc(C)c(C)c2)c1	3%	·	·	·	·	-7%
CCCCn1c(NC(=O)c2ccccc2)c(C#N)c2nc3ccccc3nc21	-36%	?	8.9µM*	·	?	?
NC(c1csc(Nc2ccc(C(=O)c3ccccc3)cc2)n1)C1CCCCC1 (configuration not stated)	-103%	?	?	·	15µM*	?
CCN1C(=O)S/C(=C/c2ccsc2)C1=O	-13%	12%	4%	i	-1%	-1%
COc1cc(C2c3cc4c(cc3OC(N3CCOCC3)C2C)OCO4)cc(OC)c1OC(C)=O (configuration not stated)	-1%	-5%	?	i	?	-11%
Cc1ccc(S(=O)(=O)C(NC(=O)c2ccccc2)=C(Cl)Cl)cc1	-29%	?	?	?	?	-22%
CCOC(=O)c1ccc(N2C(=O)c3n[nH]c(-c4cccs4)c3C2c2cccc(O)c2)cc1 (configuration not stated)	-82%	?	·	28µM*	·	11µM*
Cc1ccc(C)c(N2CCN(CCCNC(=O)Cn3cccc3C(=O)c3ccccc3)CC2)c1	-35%	?	2%	17µM*	8%	-14%
O=C(C=Cc1ccccn1)c1ccccc1	10µM*	?	?	·	10µM*	6.3µM*
CCCCCCSc1cc(-c2nc3ccc(C)cn3c2NCCCC)ccc1OC	-57%	0%	-8%	14µM*	-6%	?
O=C(Nc1ccccc1C(=O)OCc1cc(=O)n2c3c(sc2n1)CCCC3)c1ccccc1	-32%	·	·	·	·	?
O=C(O)c1cccc(Nc2nc(-c3ccccc3)nc3ccccc23)c1	-6%	11%	-14%	i	-15%	-29%
CC(C)N(CC[C@H](c1ccccc1)c1cc(CO)ccc1O)C(C)C	·	-7%	·	·	·	·
